The list is not random: actives were taken first. Their share in the collection is about 2.4%.
Cruzain inh noDet: inhibitors of Trypanosoma cruzi cruzain without detergent | purified cruzain, Z-FR-AMC fluorescence, no detergent | Potency, µM, usual class: inhibitors | actives 2.3% (n = 200,000) | AID 1476; further: nearly all actives have a fitted effect of over 40% in size
Target sequence (P25779 123-467 limits assumed): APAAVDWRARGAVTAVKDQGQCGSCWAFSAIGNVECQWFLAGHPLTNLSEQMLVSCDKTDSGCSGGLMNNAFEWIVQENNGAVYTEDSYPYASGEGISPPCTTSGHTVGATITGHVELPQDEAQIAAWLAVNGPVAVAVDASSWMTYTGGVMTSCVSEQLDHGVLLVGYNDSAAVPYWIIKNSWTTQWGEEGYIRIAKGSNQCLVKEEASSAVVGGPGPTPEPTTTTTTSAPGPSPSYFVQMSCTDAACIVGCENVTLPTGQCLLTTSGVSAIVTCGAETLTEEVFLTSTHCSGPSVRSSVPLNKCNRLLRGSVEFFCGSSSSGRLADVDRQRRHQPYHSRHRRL
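Purified cruzain at 1.5 nM, pre-incubated 15 min with compound at room temperature in 100 mM sodium acetate pH 5.5, 5 mM DTT, 0.00005% Triton X-100. Reaction started with 2 uM Z-FR-AMC; AMC fluorescence increase over 60 s gives rate.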
Cruzain inh Det: blocks cruzain activity in presence of Triton detergent; purified cruzain, Z-FR-AMC fluorescence, 0.01% Triton; P25779; actives 0.43% (n = 200,000); AID 1478; Potency, µM, usual class: inhibitors; further: nearly all actives have a fitted effect of over 40% in size
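15 min RT preincubation of 1.5 nM cruzain with compound, then 2 uM Z-FR-AMC added; kinetic AMC fluorescence, 60 s delta. Triton X-100 0.01%, pH 5.5.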
Hits are given with their value; n = inactive; u = inconclusive. The call rests on the fitted dose curve; in most records, active means well fitted curve in the direction sought with a large enough effect; inconclusive means small, poorly fitted or top-dose-only effect, or another doubt; inactive means no such curve, though single readings can be large; an effect the other way counts as inactive or inconclusive.

SMILES | Cruzain inh noDet | Cruzain inh Det
COc1ccc(/C=N/NC(=O)c2ccc(CN3c4cccc5cccc(c45)S3(=O)=O)cc2)cc1 | 16µM | n
CCN(CC)S(=O)(=O)c1ccc(-c2nnc(SCc3nnc(-c4ccccc4)o3)o2)cc1 | 25.1µM | n
COc1cccc(/C=C/C(=C2/C(=O)N(c3ccccc3)N=C2C)c2ccccc2)c1OC | n | n
COc1c(OC(C)=O)ccc(/C=C/c2ccc3cccc(OCc4ccccc4)c3n2)c1[N+](=O)[O-] | 10µM | n
CN(C)c1ncc2nc(CCc3ccccc3)c(=O)n(Cc3cccs3)c2n1 | n | n
CC(C)c1ccc(S(=O)(=O)Nc2ccc3oc4c(c3c2)C(=O)CC(C)(C)C4)cc1 | n | n
O=C(Nc1cccc(Cl)c1N1CCCC1)c1cccc(-c2cc3ccccc3oc2=O)c1 | 10µM | n
O=C(Nc1nc2ccc3ccccc3c2s1)c1ccc(N2CCCCC2)c([N+](=O)[O-])c1 | 6.3µM | n
CCCN1C(=O)c2[nH]nc(-c3ccccc3O)c2C1c1ccc(OCc2ccccc2)c(OCC)c1 (stereo not drawn) | u | n
O=C(Cn1c(=O)n(-c2ccc(F)c(Cl)c2)c(=O)c2sc3ccccc3c21)NC1CCCC1 | n | n
O=C(Nc1ccc(N2CCCCC2)c(Cl)c1)c1ccc(N2CCOCC2)c([N+](=O)[O-])c1 | n | n
O=C(Cn1c(=O)n(Cc2ccc(C(=O)NCc3ccccc3Cl)cc2)c(=O)c2ccccc21)Nc1ccc(F)cc1 | 13µM | n
Cc1sc2ncn(CC(=O)Nc3ccc(C(C)C)cc3)c(=O)c2c1S(=O)(=O)N1CCN(c2ncccn2)CC1 | n | n
CCOC(=O)CSc1nc2ccc(NC(=O)c3ccccc3)cc2s1 | n | n
Nc1nc(-c2ccccc2)cs1 | n | n
N#Cc1c(Sc2ncc(C(F)(F)F)cc2Cl)nsc1C/C=N\OCc1c(F)cccc1Cl | 3.98µM | n
COCCNc1oc(/C=C/c2ccc(F)cc2)nc1C#N | 20µM | 22µM
COc1ccc(NC(=O)/C(C#N)=C/c2ccc(OCc3ccccc3F)cc2)cc1 | 4µM | n
CCCc1cc(=O)oc2cc(C)c(CN3CCCC3)c(O)c12 | n | n
COc1ccc2c(C)cc(SCC(=O)Nc3ccc(Cl)cn3)nc2c1 | u | n
Cc1cccc2sc(NNC(=O)c3ccc(S(=O)(=O)N4CCCC(C)C4)cc3)nc12 (stereo not drawn) | n | n
Cc1cc(C(=O)OCC(=O)Nc2ccc(F)cc2[N+](=O)[O-])c2ccccc2n1 | 20µM | n
CCC(CC)C(=O)Nc1nc(-c2ccc3c(c2)CCN3C(=O)C2CC2)c(C)s1 | n | n
COc1ccc(CN2CCc3ccccc3C2)c(OC)c1OC | n | n
Cc1ccc2oc(-c3cc(NC(=O)c4ccco4)ccc3Cl)nc2c1 | n | n
SMILES | Cruzain inh noDet | Cruzain inh Det
COc1cccc([C@@H]2Oc3ccc(OC)cc3C[C@H]2OC(=O)N[C@H](C)C2CCCCC2)c1 | n | n
Cc1ccc(CN2C(=O)c3ccccc3S(=O)(=O)c3ccc(C(=O)OCC4CCCO4)cc32)cc1 (stereo not drawn) | n | n
C[C@@]1(C(NC(=O)c2ccccc2)c2ccc(-c3ccccc3)cc2)C[C@H]1C1CCCCC1 (stereo partly drawn) | 10µM | n
O=[N+]([O-])c1cc(C(F)(F)F)ccc1N1CCN(S(=O)(=O)c2ccc3ccccc3c2)CC1 | 25µM | n
COc1cc2nc(Nc3cccc(C)c3)nc(N)c2cc1OC | n | u
Cc1ccccc1-c1cc(-c2ccccc2O)n[nH]1 | n | n
c1ccc2c(c1)nc(N1CCOCC1)c1nnnn12 | n | n
Cc1cc([N+](=O)[O-])cc(C)c1OCC(=O)N/N=C/c1ccc(OC(=O)c2ccccc2Br)cc1 | 10µM | n
OCC[C@@H]1C[C@@H](O)[C@H](O)[C@]2(CCCCO2)O1 | n | n
COC(=O)N/N=C/c1ccc(-c2cc(Cl)cc(Cl)c2)o1 | n | n
Cc1cc(-c2ccc(S(=O)(=O)N3CCN(c4ccc(Cl)cc4)CC3)s2)on1 | n | n
CCOc1cc2sc(N3CCC(C(=O)Nc4ccccc4C(=O)OC)CC3)nc2cc1Br | n | n
CC(C)C(=O)NNC(=O)CSc1nc(C2CCCCC2)nc2ccccc12 | n | n
Cc1cnc(NC(=O)CSc2nc3ccccc3s2)s1 | n | n
COc1ccccc1CNC(=O)C1CCCN(c2nc3ccccc3n3cccc23)C1 (stereo not drawn) | n | n
Cc1nn2c(NCCCN3CCOCC3)c3c(nc2c1-c1ccccc1)CCC3 | n | n
COc1ccccc1CNC(=O)c1ccc(-c2nc(CN3CCc4ccccc43)c(C)o2)cc1 | u | n
CCc1nnc(NC(=O)CSc2nc(-c3ccc(F)cc3)cc(-c3ccccc3)c2C#N)s1 | 7.94µM | n
CC1=Nn2c(nnc2-c2cc(-c3ccccc3)n[nH]2)SC1 | n | n
O=C(O[C@@H]1Cc2c(O)cc(O)cc2OC1c1ccc(O)c(O)c1)c1cc(O)c(O)c(O)c1 (stereo partly drawn) | n | n
Cc1c(Cl)cccc1N=c1c([N+](=O)[O-])nn(-c2ccccc2)n1O | 20µM | n
